# Assay results from the supplement of paper PMC8728848.
# This is one part of a sample in which the strongest signals are shown more often than they occur.
# Columns and labels:
# Experiment in all cases: glycan array binding signal (z-score within array); higher = stronger binding
# Conditions in all cases: glycan notation: IUPAC condensed, linker removed
# [1] = target: Fuc(a1-2)Gal(b1-3)GalNAc(a1-3)[Fuc(a1-2)]Gal(b1-4)GlcNAc
# Summary of the method: (§1)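 Negative Z-scores can be read as non-binding. The Z-score is calculated within each array and then averaged across arrays of one protein sequence at different concentrations or buffers and across linkers. Arrays, 3228 in all, were curated from the Consortium for Functional Glycomics database and kept only where the protein sequence was available.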
# [2] = target: Fuc(a1-2)Gal(b1-3)GalNAc(b1-4)[Neu5Ac(a2-3)]Gal(b1-4)Glc
# Summary of the method: as §1
# [3] = target: Fuc(a1-2)Gal(b1-3)GlcNAc(b1-3)[Gal(b1-4)GlcNAc(b1-6)]Gal(b1-4)Glc
# Summary of the method: as §1
# [4] = target: Fuc(a1-2)Gal(b1-3)[Fuc(a1-4)]GlcNAc(b1-3)[Fuc(a1-3)[Gal(b1-4)]GlcNAc(b1-6)]Gal(b1-4)Glc
# Summary of the method: as §1
# [5] = target: Fuc(a1-2)Gal(b1-4)GlcNAc(b1-2)[Fuc(a1-2)Gal(b1-4)GlcNAc(b1-4)]Man(a1-3)[Fuc(a1-2)Gal(b1-4)GlcNAc(b1-2)Man(a1-6)]Man(b1-4)GlcNAc(b1-4)GlcNAc
# Summary of the method: as §1
# [6] = target: Fuc(a1-2)[Gal(a1-3)]Gal(b1-3)GlcNAc
# Summary of the method: as §1
# [7] = target: Fuc(a1-2)[Gal(a1-3)]Gal(b1-4)Glc
# Summary of the method: as §1
# [8] = target: Fuc(a1-2)[Gal(a1-4)]Gal(b1-4)GlcNAc
# Summary of the method: as §1
# [9] = target: Fuc(a1-2)[GalNAc(a1-3)]Gal(b1-4)Glc
# Summary of the method: as §1
# [10] = target: Fuc(a1-2)[GalNAc(a1-3)]Gal(b1-4)GlcNAc
# Summary of the method: as §1
# [11] = target: Fuc(a1-2)[GalNAc(a1-3)]Gal(b1-4)GlcNAc(b1-2)Man(a1-3)[Fuc(a1-2)[GalNAc(a1-3)]Gal(b1-4)GlcNAc(b1-2)Man(a1-6)]Man(b1-4)GlcNAc(b1-4)GlcNAc
# Summary of the method: as §1
# [12] = target: Fuc(a1-3)[Gal(b1-4)]GlcNAc(b1-4)Gal(b1-4)[Fuc(a1-3)]GlcNAc(b1-4)Gal(b1-4)[Fuc(a1-3)]GlcNAc
# Summary of the method: as §1
# [13] = target: Fuc(a1-4)GlcNAc
# Summary of the method: as §1
# [14] = target: Gal(a1-3)Gal(b1-4)Glc
# Summary of the method: as §1
# [15] = target: Gal(a1-4)Gal(b1-4)GlcNAc(b1-2)Man(a1-3)[Gal(a1-4)Gal(b1-4)GlcNAc(b1-2)Man(a1-6)]Man(b1-4)GlcNAc(b1-4)GlcNAc
# Summary of the method: as §1
# [16] = target: Gal(b1-3)GlcNAc
# Summary of the method: as §1
# [17] = target: Gal(b1-3)GlcNAc(b1-2)Man(a1-3)[Gal(b1-3)GlcNAc(b1-2)Man(a1-6)]Man(b1-4)GlcNAc(b1-4)GlcNAc
# Summary of the method: as §1
# [18] = target: Gal(b1-3)GlcNAc(b1-2)Man(a1-3)[Gal(b1-3)GlcNAc(b1-2)Man(a1-6)]Man(b1-4)GlcNAc(b1-4)[Fuc(a1-6)]GlcNAc
# Summary of the method: as §1
# [19] = target: Gal(b1-3)[Fuc(a1-4)]GlcNAc(b1-2)Man(a1-3)[Gal(b1-3)[Fuc(a1-4)]GlcNAc(b1-2)Man(a1-6)]Man(b1-4)GlcNAc(b1-4)GlcNAc
# Summary of the method: as §1
# [20] = target: Gal(b1-3)[Fuc(a1-4)]GlcNAc(b1-2)Man(a1-3)[Gal(b1-3)[Fuc(a1-4)]GlcNAc(b1-2)Man(a1-6)]Man(b1-4)GlcNAc(b1-4)[Fuc(a1-6)]GlcNAc
# Summary of the method: as §1
# [21] = target: Gal(b1-3)[Neu5Ac(a2-6)]GalNAc
# Summary of the method: as §1
# [22] = target: Gal(b1-3)[Neu5Ac(a2-6)]GlcNAc(b1-6)Gal(b1-4)Glc
# Summary of the method: as §1
# [23] = target: Gal(b1-4)GlcNAc(b1-2)Man(a1-3)[Gal(b1-4)GlcNAc(b1-2)Man(a1-6)]Man(b1-4)GlcNAc(b1-4)[Fuc(a1-6)]GlcNAc
# Summary of the method: as §1
# [24] = target: Gal(b1-4)GlcNAc(b1-2)Man(a1-3)[GlcNAc(b1-2)Man(a1-6)]Man(b1-4)GlcNAc(b1-4)GlcNAc
# Summary of the method: as §1
# [25] = target: Gal(b1-4)GlcNAc(b1-6)Gal(b1-4)GlcNAc
# Summary of the method: as §1
# [26] = target: Gal3S(b1-3)[Fuc(a1-4)]GlcNAc
# Summary of the method: as §1
# [27] = target: Gal3S(b1-4)Glc6S
# Summary of the method: as §1
# [28] = target: Gal3S(b1-4)GlcNAc6S
# Summary of the method: as §1
# [29] = target: Gal3S6S(b1-4)GlcNAc6S
# Summary of the method: as §1
# [30] = target: Gal6S(b1-3)GlcNAc6S
# Summary of the method: as §1
# [31] = target: Gal6S(b1-4)GlcNAc6S
# Summary of the method: as §1
# [32] = target: GalNAc(b1-6)GalNAc
# Summary of the method: as §1
# [33] = target: Glc(b1-6)Glc
# Summary of the method: as §1
# [34] = target: GlcA(b1-3)GlcNAc
# Summary of the method: as §1
# [35] = target: GlcNAc(a1-4)Gal(b1-4)GlcNAc(b1-3)Gal(b1-4)[Fuc(a1-3)]GlcNAc(b1-3)Gal(b1-4)[Fuc(a1-3)]GlcNAc
# Summary of the method: as §1
# [36] = target: GlcNAc(b1-2)Man(a1-3)[GlcNAc(b1-4)][GlcNAc(b1-2)Man(a1-6)]Man(b1-4)GlcNAc(b1-4)GlcNAc
# Summary of the method: as §1
# [37] = target: GlcNAc(b1-2)[GlcNAc(b1-4)]Man(a1-3)[GlcNAc(b1-4)][GlcNAc(b1-2)Man(a1-6)]Man(b1-4)GlcNAc(b1-4)GlcNAc
# Summary of the method: as §1
# [38] = target: Neu5Ac(a2-3)Gal(b1-3)GalNAc(b1-3)Gal(a1-4)Gal(b1-4)Glc
# Summary of the method: as §1
# [39] = target: Neu5Ac(a2-3)Gal(b1-3)GlcNAc(b1-3)Gal(b1-3)GlcNAc
# Summary of the method: as §1
# [40] = target: Neu5Ac(a2-3)Gal(b1-3)[Fuc(a1-4)]GlcNAc(b1-3)Gal(b1-3)[Fuc(a1-4)]GlcNAc
# Summary of the method: as §1
# [41] = target: Neu5Ac(a2-3)Gal(b1-4)GlcNAc(b1-3)Gal(b1-3)GlcNAc
# Summary of the method: as §1
# [42] = target: Neu5Ac(a2-3)Gal(b1-4)GlcNAc(b1-6)[Neu5Ac(a2-3)Gal(b1-3)]GalNAc
# Summary of the method: as §1
# [43] = target: Neu5Ac(a2-3)Gal(b1-4)[Fuc(a1-3)]GlcNAc(b1-3)GalNAc
# Summary of the method: as §1
# [44] = target: Neu5Ac(a2-3)Gal(b1-4)[Fuc(a1-3)]GlcNAc(b1-6)[Gal(b1-3)]GalNAc
# Summary of the method: as §1
# [45] = target: Neu5Ac(a2-3)[GalNAc(b1-4)]Gal(b1-4)GlcNAc(b1-3)GalNAc
# Summary of the method: as §1
# [46] = target: Neu5Ac(a2-6)Gal(b1-4)GlcNAc(b1-2)Man(a1-3)[GlcNAc(b1-2)Man(b1-4)GlcNAc(b1-2)Man(a1-6)]Man(b1-4)GlcNAc(b1-4)GlcNAc
# Summary of the method: as §1
# [47] = target: Neu5Ac(a2-6)Gal(b1-4)GlcNAc(b1-2)Man(a1-3)[Man(a1-6)]Man(b1-4)GlcNAc(b1-4)GlcNAc
# Summary of the method: as §1
# [48] = target: Neu5Ac(a2-6)Gal(b1-4)GlcNAc(b1-3)Gal(b1-4)GlcNAc(b1-3)Gal(b1-4)GlcNAc
# Summary of the method: as §1
# [49] = target: Neu5Ac(a2-6)Gal(b1-4)GlcNAc(b1-3)Gal(b1-4)[Fuc(a1-3)]GlcNAc(b1-3)Gal(b1-4)[Fuc(a1-3)]GlcNAc
# Summary of the method: as §1
# [50] = target: Neu5Ac(a2-8)Neu5Ac(a2-3)[Gal(b1-3)GalNAc(b1-4)]Gal(b1-4)Glc
# Summary of the method: as §1
# [51] = target: Neu5Ac(a2-3)Gal(b1-4)GlcNAc(b1-3)Gal
# Summary of the method: as §1
# [52] = target: Neu5Ac(a2-3)Gal(b1-4)[Fuc(a1-3)]GlcNAc(b1-3)Gal(b1-4)GlcNAc
# Summary of the method: as §1
# [53] = target: Neu5Ac(a2-3)Gal(b1-4)[Fuc(a1-3)]GlcNAc(b1-3)Gal(b1-4)[Fuc(a1-3)]GlcNAc(b1-3)Gal(b1-4)[Fuc(a1-3)]GlcNAc
# Summary of the method: as §1
# [54] = target: Neu5Ac(a2-3)Gal6S(b1-4)GlcNAc
# Summary of the method: as §1
# [55] = target: Neu5Ac(a2-3)[Neu5Ac(a2-6)]GalNAc
# Summary of the method: as §1
# [56] = target: Neu5Ac(a2-6)Gal(b1-4)GlcNAc(b1-2)Man(a1-6)[Man(a1-3)]Man(b1-4)GlcNAc(b1-4)GlcNAc
# Summary of the method: as §1
# [57] = target: Neu5Ac(a2-8)Neu5Ac(a2-8)Neu5Ac(a2-3)Gal(b1-4)Glc
# Summary of the method: as §1
# [58] = target: Neu5Ac9Ac(a2-3)Gal(b1-3)GlcNAc
# Summary of the method: as §1
binder,measurement,setting,value
"rPitB (Streptococcus pneumoniae), A0A0I7U739 (protein) MSEIEIINAKKIYHDVPVIENLNITIPKGSLFTLLGASGCGKTTLLRMIAGFNSIKDGEFYFDDTKINNMEPSKRNIGLVFQNYAIFPHLTVRDNVAFGLMQKKVPKEELIQQTNKYLELMQIAQYAD",glycan array binding signal (z-score),[1],-0.708
same,glycan array binding signal (z-score),[2],-0.128
same,glycan array binding signal (z-score),[3],-0.397
same,glycan array binding signal (z-score),[4],0.227
same,glycan array binding signal (z-score),[5],0.316
same,glycan array binding signal (z-score),[6],-0.113
same,glycan array binding signal (z-score),[7],1.11
same,glycan array binding signal (z-score),[8],-0.108
same,glycan array binding signal (z-score),[9],-0.271
same,glycan array binding signal (z-score),[10],-0.509
same,glycan array binding signal (z-score),[11],0.481
same,glycan array binding signal (z-score),[12],3.03
same,glycan array binding signal (z-score),[13],-0.579
same,glycan array binding signal (z-score),[14],-0.617
same,glycan array binding signal (z-score),[15],1.43
same,glycan array binding signal (z-score),[16],-0.704
same,glycan array binding signal (z-score),[17],0.944
same,glycan array binding signal (z-score),[18],0.638
same,glycan array binding signal (z-score),[19],3.68
same,glycan array binding signal (z-score),[20],2.09
same,glycan array binding signal (z-score),[21],0.092
same,glycan array binding signal (z-score),[22],-0.142
same,glycan array binding signal (z-score),[23],0.8
same,glycan array binding signal (z-score),[24],-0.568
same,glycan array binding signal (z-score),[25],-0.596
same,glycan array binding signal (z-score),[26],-0.575
same,glycan array binding signal (z-score),[27],0.112
same,glycan array binding signal (z-score),[28],0.471
same,glycan array binding signal (z-score),[29],-0.233
same,glycan array binding signal (z-score),[30],0.052
same,glycan array binding signal (z-score),[31],0.24
same,glycan array binding signal (z-score),[32],-0.608
same,glycan array binding signal (z-score),[33],-0.176
same,glycan array binding signal (z-score),[34],5.72
same,glycan array binding signal (z-score),[35],3.89
same,glycan array binding signal (z-score),[36],-0.914
same,glycan array binding signal (z-score),[37],-1.01
same,glycan array binding signal (z-score),[38],-0.604
same,glycan array binding signal (z-score),[39],-0.301
same,glycan array binding signal (z-score),[40],2.33
same,glycan array binding signal (z-score),[41],-0.394
same,glycan array binding signal (z-score),[42],0.027
same,glycan array binding signal (z-score),[43],4.13
same,glycan array binding signal (z-score),[44],2.86
same,glycan array binding signal (z-score),[45],-0.463
same,glycan array binding signal (z-score),[46],-0.255
same,glycan array binding signal (z-score),[47],0.505
same,glycan array binding signal (z-score),[48],0.323
same,glycan array binding signal (z-score),[49],0.032
same,glycan array binding signal (z-score),[50],-0.053
"3FTT (Staphylococcus aureus), Q5HCZ5 (protein) MTEKEKMLAEKWYDANFDQYLINERARAKDICFELNHTRPSATNKRKELIDQLFQTTTDNVSISIPFDTDYGWNVKLGKNVYVNTNCYFMDGGQITIGDNVFIGPNCGFYTATHPLNFHHRNEGFEKAGPIHIGSNTWFGGHVAVLPGVTIGEGSVIGAGSVVTKDIPPHSLAVGNPCKVVRKIDNDLPSETLNDETIK",glycan array binding signal (z-score),[51],0.012
same,glycan array binding signal (z-score),[52],0.162
same,glycan array binding signal (z-score),[53],-0.195
same,glycan array binding signal (z-score),[54],0.037
same,glycan array binding signal (z-score),[55],0.223
same,glycan array binding signal (z-score),[56],-0.226
same,glycan array binding signal (z-score),[57],0.056
same,glycan array binding signal (z-score),[58],-0.153
